ST2 inh: inhibitors of human ST2 (IL1RL1) binding to IL-33, primary screen, biochemical, AlphaLISA; Interleukin-1 receptor-like 1 (Homo sapiens), Q01638; AlphaLISA ST2-Fc/biotin-IL-33 interaction, 1 h; inhibition, % for hits at 17 µM; actives 2.3% (n = 78,000); AID 1259354, 2018; in the data active = inhibition above about 30%
Target sequence (Q01638 whole entry, looked up): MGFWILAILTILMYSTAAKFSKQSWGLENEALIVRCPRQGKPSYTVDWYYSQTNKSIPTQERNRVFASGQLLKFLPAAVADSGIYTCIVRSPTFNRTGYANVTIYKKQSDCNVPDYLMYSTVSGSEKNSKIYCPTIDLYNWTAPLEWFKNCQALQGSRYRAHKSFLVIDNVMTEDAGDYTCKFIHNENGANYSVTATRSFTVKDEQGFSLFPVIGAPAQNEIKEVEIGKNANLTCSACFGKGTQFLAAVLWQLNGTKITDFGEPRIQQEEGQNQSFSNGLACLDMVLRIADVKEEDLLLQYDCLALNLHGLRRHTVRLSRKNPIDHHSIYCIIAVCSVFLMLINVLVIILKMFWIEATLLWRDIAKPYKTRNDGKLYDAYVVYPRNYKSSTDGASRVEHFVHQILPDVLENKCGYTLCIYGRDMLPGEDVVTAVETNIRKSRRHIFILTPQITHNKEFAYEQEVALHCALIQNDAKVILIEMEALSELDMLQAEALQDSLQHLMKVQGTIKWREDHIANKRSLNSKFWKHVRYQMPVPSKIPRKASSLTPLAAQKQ
* = called active by the depositor; i = inactive; ! = a repeat was not active. Only a selection was taken, and hits are over-represented in it overall.

SMILES | ST2 inh
COc1cc2c(C(=O)N3CCN(C)CC3)cn(CC(C)C)c(=O)c2cc1OC | i
CCN(CC)CCCNC(=O)CSc1cc(=O)n(C)c2cc(Cl)ccc12 | i
O=c1oc(-c2ccccc2Cl)nc2sc3c(c12)CCC3 | 45.0%*
O=C(NC1CCCCC1)C1CCN(c2ccc(-c3cccs3)nn2)CC1 | i
COc1ccc(C(=O)N2CCCCC2)cc1[N+](=O)[O-] | i
CCn1c(=O)n(-c2ccc(C)c(C)c2)c2nc(-c3ccc(C)cc3)nc(C(N)=O)c21 | i
O=C1C=C(/C=C/c2ccccc2)C[C@H](c2ccccc2)[C@H]1n1nnc([N+](=O)[O-])n1 | 58.0%*
COc1ccc(NC(=O)c2coc(=O)c3ccccc23)c(OC)c1 | i
CCOc1ccc2nc(SC3CC(=O)N(c4cccc(OC)c4)C3=O)sc2c1 (stereo not given) | i
Cc1ccc(CNC(=O)c2ccc3c(c2)ncn3C2CCCC2)cc1 | i
O=C(c1nc(-c2ccncc2)no1)N1CCN(c2ccccn2)CC1 | i
Cc1nc2ccccc2c2c1C(=O)N(c1ccccc1)C2=O | i
CC(=O)N1c2c(cc(Br)cc2S(=O)(=O)N2CCCCC2C)CC1C (stereo not given) | i
O=C(NCC1CCCO1)c1ccc(CS(=O)(=O)c2ccc(Br)cc2)o1 (stereo not given) | i
Cc1nc2ccccc2nc1-c1ccc([N+](=O)[O-])cc1 | i
COc1ccc(-c2ccccc2C(N)=O)cc1Cl | i
Cc1ccc(-c2noc(CCC(=O)NC3CCCC(C)C3C)n2)cc1 (stereo not given) | i
O=C(NCc1cccs1)c1cc(-c2ccc(Cl)s2)nc2ccccc12 | 30.0%*!
COc1ccc(CC(=O)Nc2ccc(I)cc2)cc1 | i
Cn1c(C(=O)N2CCN(c3ccc(F)cc3)CC2)cc2c(=O)n3ccccc3nc21 | i
COc1ccc(CN2CCN(C(=O)c3cc(OC)c(OC)c(OC)c3)CC2)cc1OC | i
COC(=O)[C@@H]1Cc2ncn(C(C)C)c2CN1S(=O)(=O)c1ccc(OC)cc1 | i
CC(C)c1ccc(S(=O)(=O)NCc2nc3cccnc3n2Cc2ccccc2)cc1 | i
Cc1cc(C)c(S(=O)(=O)N=C2C=C(Br)C(=O)c3ccccc32)cc1C | 35.0%*
CCC(Sc1nnnn1C)C(=O)Nc1ccc(C(C)=O)cc1 (stereo not given) | i
SMILES | ST2 inh
O=C(O)c1ccccc1C(=O)c1ccc(Cl)c(Cl)c1 | i
C[C@@H]1C(=O)O[C@H]2[C@H]1CC[C@@]1(C)Cc3sc(NC(=O)c4ccc(N(C)C)cc4)nc3[C@@H](C)[C@H]21 | i
CN(Cc1ccccc1)Cc1cc(C(=O)N2CCS(=O)(=O)CC2)no1 | i
COc1ccccc1N1CCN(CC[C@H]2CN(C(=O)N3CCOCC3)CC[C@H]2CC(=O)O)CC1 | 33.0%*
COc1ccc2nc(NC(=O)CCc3nc(-c4ccc(C)cc4)no3)sc2c1 | i
Cc1ccccc1-c1nnn(CC(=O)NCCc2ccccc2)n1 | i
CCOc1ccccc1OCCOc1ccccc1C=O | i
CCC1=C(c2ccc(OC)cc2)S(=O)(=O)N(CC(=O)NCc2cc(OC)ccc2OC)C1=O | i
Oc1ccc(-c2[nH]ncc2Oc2ccccc2)c(O)c1 | i
CCCCN1C(=O)CN(C2CCCC2)C(=O)C1c1ccc(C)cc1 (stereo not given) | i
c1ccc2c(c1)[nH]c1nc(SCCCN3CCOCC3)nnc12 | i
Cc1ccc(F)c(-c2ncccc2NC(=O)C(C)C)c1 | i
CN1CCC(N2CC[C@H](c3nnc(-c4cncn4C)o3)C2)CC1 | i
Fc1ccc(Cn2ncc3c2CN(c2ncnc4sccc24)C3)cc1 | i
COc1ccccc1OCCOc1ccc([N+](=O)[O-])cc1/C=C1/C(=O)N(c2ccccc2)N=C1C | i
CCCOc1ccc(/C=c2\sc3nc(-c4cccnc4)nn3c2=O)cc1 | i
Cc1cc(S(=O)(=O)N2CCN(S(=O)(=O)c3ccc(Cl)c(C)c3)CC2)ccc1Cl | i
CNC(=O)C1CCC(Cn2c(=O)c3sccc3n(CC(=O)Nc3ccccc3F)c2=O)CC1 (stereo not given) | i
C[C@H]1[C@@H]2[C@H]3OC(=O)[C@@H](C)[C@@H]3CC[C@@]2(C)CC[C@@H]1NC(=O)C1CC1 | i
Cc1nc(C)n(CC(C)C(=O)N(C)Cc2ccc3nsnc3c2)n1 (stereo not given) | i
CC(C)Nc1ccc(-c2cc(N)nc3[nH]ccc23)nn1 | i
CCc1oc2cc(O)ccc2c(=O)c1-c1nc2ccccc2n1C | i
CC(=O)Oc1ccc2c(=O)c(-c3ccccc3C)c(C)oc2c1C | i
COc1ccc(Nc2ccccc2C(=O)O)cc1 | 35.0%*
CCN(CC)S(=O)(=O)c1ccc(-c2csc(=Nc3ccc(F)cc3)n2CCCO)cc1 | 43.0%*
SMILES | ST2 inh
CC(=O)Nc1ccc(NC2=CC(=NS(=O)(=O)c3ccccc3)c3ccccc3C2=O)cc1 | 83.0%*
CCCc1nc2nc[nH]n2c(=O)c1NC(=O)Nc1ccc2c(c1)OCO2 | i
CC(=O)N1CCc2nc(C)nc(NCCCc3ccccn3)c2CC1 | i
COc1ccc2cc3cc(C(=O)NCCCN4CCCCCC4)oc3nc2c1 | 31.0%*!
Cc1ccc(N2CN=C3SCC(=O)N3C2)cc1C | 37.0%*
COc1cccc(NC(=O)/C(C#N)=C\c2cn(Cc3ccc(F)cc3)c3ccccc23)c1 | i
O=C(CN1CCN(Cc2ccccc2F)S1(=O)=O)Nc1ccccc1 | i
Cc1cc(Sc2nnnn2-c2ccccc2)nc2ccccc12 | i
O=C(Nc1ccc(Nc2ccccc2)cc1)C1CC1c1ccccc1 (stereo not given) | 30.0%*
Cc1ccc(C(=O)n2nc(C)c(Sc3ccccc3)c2C)cc1 | i
CCOC(=O)c1cccnc1-c1cc(OC)ccc1F | i
O=C(Nc1nc2ccccc2s1)c1ccc(S(=O)(=O)N2CCOCC2)cc1 | i
O=c1oc2cc([N+](=O)[O-])ccc2nc1C=C(O)c1ccco1 | i
CC1CCN(c2nc3c(c(=O)n(C)c(=O)n3C)n2Cc2ccccc2Cl)CC1 | i
CC1CCc2sc(NC(=O)c3sc4ccccc4c3Cl)c(C(N)=O)c2C1 (stereo not given) | i
O=S(=O)(N=C(c1ccccc1F)N1CCOCC1)c1ccccc1 | i
O=[N+]([O-])c1ccc2nc(-c3ccco3)c(-c3ccco3)nc2c1 | 36.0%*
CCc1cccc(C)c1NC(=O)c1cc2ccccc2oc1=O | i
CC(C)(C)C(=O)/C=C(N)\C=C\c1ccccc1 | 37.0%*
Cc1ccc(C23CC4C[C@@H](CC(C(=O)NC(C)(C)CO)(C4)C2)C3)cc1 | i
CCN(CC)C(=O)CCS(=O)(=O)c1cc(Br)cc2c1N(C(=O)C1CC1)CC2 | i
COc1ccc(C(=O)c2oc3ccccc3c2NC(=O)c2ccco2)cc1 | 31.0%*
Cc1cccc(N=Cc2c(Nc3cccc(C)c3)nc3ccccn3c2=O)c1 | 44.0%*
CCCCn1c(CCNC(=O)CCC)nc2ccccc21 | i
Cc1cccc(C2C3=C(CCCC3=O)NC3=C2C(=O)c2ccccc23)c1 (stereo not given) | i

Screens from PubChem BioAssay.
